The list is not random: actives were taken first. Their share in the collection is about 19%.
KB-V1 MDR tox = qHTS assay for MDR1-selective chemotherapeutics: Primary screen using the drug-selected MDR subline cells KB-V1. Potency, µM (highest dose often 46.1 µM), hits mostly cytotoxic. 400,000 tested, 3.4% active. KB-V1 MDR cells viability, CellTiter-Glo, 72 h. AID 1347076, 2019; further: nearly all actives have a fitted effect of over 60% in size
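KB-V1, DMEM (no phenol red) + 10% FBS; cpd pin-transferred, titration series; 72 h, 37 degrees C; CellTiter-Glo, luminescence. Data normalized, curve-fit.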
HT1080 IDH1KD tx = qHTS for induction of synthetic lethality in tumor cells producing 2HG: qHTS for the HT-1080-IDH1KD cell line. HT-1080 IDH1 knockdown viability, ATP luminescence, 48 h. 360,000 tested, 2% active. AID 686971, 2013. Potency, µM (highest dose often 46.1 µM), for inactives: top-dose activity, negative = toxicity, hits mostly cytotoxic;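 further: 0% = DMSO wells and -100% = cell-free medium wells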
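Luminescent ATP read-out (CellTiter-Glo, 10 min at room temperature) after 48 h compound exposure at 37 °C gave viability of IDH1-knockdown HT-1080 cells. Activity was normalised to DMSO and cell-free wells, then fitted as concentration-response curves.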
DT40 TDP1 CPT = qHTS for Inhibitors of human tyrosyl-DNA phosphodiesterase 1 (TDP1): qHTS in cells in presence of CPT; Potency, µM (series often up to 46.2 µM), for the others: at the top dose activity change, negative = growth inhibition, hits mostly inhibitors; AID 686979, 2013; 420,000 tested, 12% active; chicken DT40 Tdp1-/-;hTDP1 cells + 20 nM CPT, ATP luminescence, 48 h; further: nearly all actives have a fitted effect of over 55% in size
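Cell growth measured by CellTiter-Glo luminescence after a minimum 48 h, 37 C compound exposure with 20 nM CPT in Tdp1-knockout DT40 cells stably expressing hTDP1, seeded 400/well; qHTS titration format.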
KB-3-1 cytotox = qHTS assay for MDR1-selective chemotherapeutics: Primary screen using the parental adenocarcinoma cell KB-3-1. KB-3-1 viability, CellTiter-Glo ATP luminescence, 72 h. Potency, µM (top dose mostly 46.1 µM), usual class: cytotoxic. 400,000 tested, 1.4% active. AID 1347075, 2019; further: nearly all actives have a fitted effect of over 60% in size
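Cells are dispensed, compounds pinned in, plates held at 37 °C for 72 h, then CellTiter-Glo is added and luminescence read after 10 minutes. Cell line: parental KB-3-1 in phenol-red-free DMEM, 10% FBS.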
HT1080NT lethal = qHTS for induction of synthetic lethality in tumor cells producing 2HG: qHTS for the HT-1080-NT fibrosarcoma cell line; HT-1080-NT fibrosarcoma viability, CellTiter-Glo ATP luminescence, 48 h; Potency, µM (titrated, usually from 46.1 µM), for the others: top-dose activity, negative = less viability, hits mostly cytotoxic; 360,000 tested, 1.6% active;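 further: NT is the 2HG producing partner of a matched IDH1 knockdown line; 0% = DMSO-treated cells and -100% = media-only wells without cells; nearly all actives have a fitted effect of over 55% in size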
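Viability by CellTiter-Glo luminescence after 48 h compound exposure at 37C of HT-1080-NT cells (750/well, RPMI, 5% FBS). % activity scaled between DMSO wells and medium-only wells, then curve-fitted and categorized by curve class.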
TDP1 cell noCPT = qHTS for Inhibitors of human tyrosyl-DNA phosphodiesterase 1 (TDP1): qHTS in cells in absence of CPT; DT40 Tdp1-/- hTDP1 cells, no CPT, ATP luminescence, 48 h; Potency, µM (titrated, usually from 46.2 µM), without a hit: top-dose activity change, negative = growth inhibition, actives largely listed as inhibitors; 420,000 tested, 15% active; AID 686978, 2013; further: nearly all actives have a fitted effect of over 55% in size
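Cells were dispensed at 400 per well, compounds added by pin tool, plates incubated ≥48 hr at 37 °C, then CellTiter-Glo added for 30 min at room temperature before luminescence reading. Line: DT40 Tdp1-/- complemented with hTDP1; camptothecin omitted.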
Active calls of the source: *; i = inactive; ? = inconclusive; nt = not tested or not shown; [ ] = remark or other dose. The call rests on the fitted dose curve; in most records, active means well fitted curve in the direction sought with a large enough effect; inconclusive means small, poorly fitted or top-dose-only effect, or another doubt; inactive means no such curve, though single readings can be large; an effect the other way counts as inactive or inconclusive. Unless noted, on the % scale 0 is the no-effect control and ±100 the full control effect; potency means the concentration at half of the fitted maximal effect.

SMILES | KB-V1 MDR tox | HT1080 IDH1KD tx | DT40 TDP1 CPT | KB-3-1 cytotox | HT1080NT lethal | TDP1 cell noCPT
CNc1snc(C)c1C(=O)OC(C)C(=O)c1ccc(F)cc1 (stereo not drawn) | i | -4% | 18µM* | ? | 7% | 21µM*
Oc1ccccc1/C=N/Nc1ccccc1 | i | 9.2µM* | -10% | i | ? | -6%
COc1cccc(C(=O)NCCCc2ccccc2)c1OC | i | 20% | -16% | i | 9% | -29%
O=C(Nc1ccccc1)C(=O)Nc1ccccn1 | ? | -16% | -5% | i | -4% | -22%
CCOC(=O)c1ccc(CN(Cc2ccc(C)cc2)S(=O)(=O)c2ccc(F)c(C(=O)Nc3ccc(C)c(F)c3)c2)cc1 | nt | nt | -6% | nt | nt | -17%
CCCCCN1C(C(=O)c2ccccc2)=C(NC(C)=O)c2ccccc2S1(=O)=O | ? | nt | 16µM* | ? | nt | 18µM*
CCOc1ccc(-n2nnnc2SCC(=O)NNC(=O)c2ccco2)cc1 | i | 20% | 16µM* | i | 14% | ?
O=c1cnc2cnc(N3CCOCC3)nc2n1CCc1ccccc1 | nt | nt | 8% | nt | nt | 3%
CN(Cc1ccccc1)CC(O)COc1ccc(CNCc2ccc(Cl)s2)cc1 (stereo not drawn) | i | ? | ? | i | 21µM* | 16µM*
CCOc1ccc(/C=N/n2c(C)nnc2C)cc1OC | i | 11% | 1% | i | 8% | 17%
COc1cc2c(NC3CCN(C)CC3)nc(N3CCCN(C)CC3)nc2cc1OCCCCCN | i | nt | ? | i | nt | -17%
CCOC(=O)[C@]12CCC=C1N(Cc1cccc3ccccc13)C(=O)[C@H](CC(=O)NCc1ccc(C)o1)C2 | 12µM* | ? | 16µM* | i | ? | 23µM*
Cc1ccc(CNC(=O)c2c(O)nc3cc(C)ccn3c2=O)cc1 | i | nt | -6% | i | nt | -5%
Cc1c(NC(=O)c2ccccc2)cc(C(C)C)c(O)c1S(=O)(=O)c1ccc(Cl)cc1 | i | nt | 21µM* | i | nt | ?
COc1ccccc1NS(=O)(=O)c1ccc2oc(SCc3ccc(C#N)cc3)nc2c1 | 9.2µM* | -10% | 12µM* | i | 0% | 18µM*
CCOC(=O)c1c(C)c(C(=O)N2CCN(c3cccc(Cl)c3)CC2)c(C)n1C | 10µM* | 5% | ? | i | 15% | ?
O=C(NC1CCCC1)C(C1CC1)n1c(-c2ccncc2)nc2ccccc21 (stereo not drawn) | i | 1% | -6% | i | 18% | 2%
COc1cccc(CN2CCNC(=O)C2CC(=O)NCCN2CCCCC2=O)c1 (stereo not drawn) | i | 10% | -2% | i | -3% | 24%
O=C(c1csnn1)N1CCC[C@@]2(CCN(c3ccncc3)C2)C1 | nt | nt | -3% | nt | nt | -11%
CCOC(=O)c1cccc(NC(=O)CSc2nncn2-c2ccccn2)c1 | ? | -3% | 7% | i | -6% | -21%
CCc1nn(CC(=O)N2CCN(c3cccc(Cl)c3)CC2)c(=O)c2cc3sccc3n12 | nt | nt | -4% | nt | nt | -6%
Cc1ccc(NC(=O)c2ccc3c(O)c(S(=O)(=O)c4ccc(Cl)cc4)c(=O)[nH]c3c2)cc1 | i | nt | 0% | i | nt | 0%
O=C(c1ccc(Cl)cc1)C1CCN(C(=O)c2ccccc2)CC1 | i | -1% | ? | i | -29% | 15µM*
CSc1ccc(-c2cnc(N3CCC(C(N)=O)CC3)s2)cc1 | i | nt | nt | i | nt | nt
Cc1ccccc1-c1nc(CN2CCC(C(=O)NCc3ccc(F)cc3)CC2)c(C)o1 | i | nt | 16µM* | i | nt | 21µM*
SMILES | KB-V1 MDR tox | HT1080 IDH1KD tx | DT40 TDP1 CPT | KB-3-1 cytotox | HT1080NT lethal | TDP1 cell noCPT
Cc1ccc(S(=O)(=O)Nc2ccc3c(c2)nc(CCN2CCCC2)n3C)cc1 | ? | ? | ? | ? | -13% | ?
CC1CN(CCC(=O)NC(c2cccnc2)C(F)(F)F)Cc2cc(Cl)ccc2O1 (stereo not drawn) | nt | nt | -13%[9.04 µM] | nt | nt | ?
C[C@@H]1CC[C@H](O)/C=C/C(=O)O[C@H](C)CC[C@H](O)/C=C/C(=O)O1 | i | -14% | 5.2µM* | ? | 3% | 5.2µM*
CCOc1ccc(CCNC(=O)C2CCN(C(=O)N3CC(CC)Oc4ccccc43)CC2)cc1 (stereo not drawn) | nt | nt | 15µM* | nt | nt | 15µM*
Cc1ccc(NC(=O)CN(C)C2CCCCC2)cc1Cl | i | -16% | 0% | i | -19% | ?
COc1ccccc1CNC(=O)C1CCC(CNS(=O)(=O)c2ccccc2)CC1 (stereo not drawn) | i | -6% | -9% | i | 0% | -2%
O=[N+]([O-])c1cccc(-c2cnc3ccccc3n2)c1 | i | 9% | 4% | i | 19% | -14%
CCCc1cc(=O)oc2c3c(cc(OCC(=O)NCc4ccncc4)c12)OC(C)(C)CC3 | ? | -16% | 6.5µM* | i | -28% | 21µM*
CN(CC(=O)NNC(=O)Cc1ccccc1F)S(=O)(=O)c1ccc(Cl)cc1 | i | 1% | -11% | i | -3% | -11%
CCCCNC(=S)Nc1ccc(C(F)(F)F)cc1 | ? | ? | ? | i | ? | ?
